The source of these data is PubChem BioAssay (NCI).

Assay [1] in a line: NCI Yeast Anticancer Drug Screen. Data for the rad50 strain (AID 155).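 Also: 0% = growth of vehicle-only cultures of the same strain.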 The note with it: S. cerevisiae rad50 strain growth inhibition; at 50.0 µM; active compounds read high. The gist of the method: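 DNA repair mutant yeast, compound exposure, growth read-out; inhibition is taken relative to vehicle.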
Assay [2] in a line: NCI Yeast Anticancer Drug Screen. Data for the mec2-1 strain (AID 157). The note with it: S. cerevisiae mec2-1 strain, at 50.0 µM, active compounds read high. The method, boiled down: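 Vehicle-treated cultures served as reference for growth inhibition of compound-exposed mec2-1 yeast.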
A short description of assay [3]: NCI Yeast Anticancer Drug Screen. Data for the sgs1 mgt1 strain (AID 161).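 Also: 0% = growth of cultures given vehicle only.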 Conditions: S. cerevisiae sgs1 mgt1 strain, at 50.0 µM, active compounds read high. The method, boiled down:
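Inhibition of yeast growth, normalised to vehicle-treated controls, is reported for a strain bearing genetic alterations in DNA damage repair.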

The nature of assay [4]: NCI Yeast Anticancer Drug Screen. Data for the cln2 rad14 strain (AID 165).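 Also: 0% = growth equal to vehicle treated cultures.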 Conditions: S. cerevisiae cln2 rad14 strain, at 50.0 µM, active compounds read high. The method, boiled down:
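Each compound was tested on cln2 rad14 yeast. Inhibition of growth was calculated against vehicle-exposed controls.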

Assay [5] is described as follows: NCI Yeast Anticancer Drug Screen. Data for the bub3 strain (AID 167). The note with it: S. cerevisiae bub3 mutant strain, at 50.0 µM, active compounds read high. The method, boiled down:
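In this screen, a yeast mutant lacking normal mitotic checkpoint function is challenged with compound. Relative growth versus vehicle gives the inhibition value.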

A short description of assay [6]: NCI Yeast Anticancer Drug Screen. Data for the mlh1 rad18 strain (AID 175). Conditions: S. cerevisiae mlh1 rad18 strain growth inhibition; at 50.0 µM; active compounds read high. The method, boiled down: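 Vehicle-treated cultures served as the reference for growth inhibition in a yeast strain carrying DNA damage repair alterations exposed to each compound.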

Compounds without any hit were thinned out: in the full panel of roughly 79,000, 15% have a hit. Unmarked numbers belong to inactive results. Activity calls are given as the source filed them. Rule as the data show it: active = growth inhibition above about 70%; inactive = the rest.

For `CCN(CC)CCOC(=O)c1cc(C(C)O)nc2ccccc12` (stereo not given), the growth inhibition in assay [1] was 0.6%; in assay [2], 12.3%; in assay [3], -10.5%; in assay [4] it was 0.55%; in assay [5], 21.6%; in assay [6] it was -7.1%.

With `CSC(N)=NC1CCCCC1`, the growth inhibition in assay [1] was -7.35%; in assay [2] it was 0.1%; in assay [3], -6.05%; in assay [4], -30.4%; in assay [5], 35.9%; in assay [6] it was 6.15%.

With `O=C1NC(=O)C(c2ccco2)N1` (stereo not given), the growth inhibition was 3.7% in assay [1]; -1.55% in assay [2]; -12.2% in assay [3]; 4.8% in assay [4]; -16.7% in assay [5]; 8.2% in assay [6].

With `c1ccc(CNc2ccccc2)cc1`, the growth inhibition is 3.6% in assay [1]; -29.5% in assay [2]; -24.4% in assay [3]; 12.1% in assay [4]; -18.9% in assay [5]; -2.1% in assay [6].

As for `N#CC1CCN(Cc2ccccc2)C(C#N)C1` (stereo not given), the growth inhibition in assay [1] was -9.05%; in assay [2], -2.65%; in assay [3] it was -16.8%; in assay [4] it was -4.8%; in assay [5] it was -14.2%; in assay [6] it was 3.25%.

For the compound `COC(=O)C1=C(C)N(NC(=O)c2ccccc2)C2(O)CCCC(=O)C12C` (stereo not given), the growth inhibition in assay [1] is 20.2%; in assay [2], 2.2%; in assay [3], 17.8%; in assay [4], -29.6%; in assay [5] it was -6.05%; in assay [6] it was 23.9%.

Turning to `ClCCOC(CCl)OCCCl`, the growth inhibition in assay [1] was 24.1%; in assay [2], 6.9%; in assay [3], 22.1%; in assay [4] it was 20.4%; in assay [5], 6.5%; in assay [6], 14.5%.

Consider `CCC/C=C(/CC)C(=O)OC(=O)/C(=C/CCC)CC`, for which the growth inhibition in assay [1] is 23.9%; in assay [2] it was 2.1%; in assay [3], 13.8%; in assay [4], -7.25%; in assay [5], 32.1%; in assay [6] it was 13.6%.

In the case of `CCC(C)CC(O)CC(C)C` (stereo not given), the growth inhibition in assay [1] is 13.9%; in assay [2] it was 8.85%; in assay [3], 1.2%; in assay [4], 12.7%; in assay [5] it was 2.65%; in assay [6], 13%.

Turning to `CS(=O)(=O)N/N=C1/C=C2C/C(=N\NS(C)(=O)=O)C=C2C1`, the growth inhibition was 27.6% in assay [1]; -0.7% in assay [2]; 47.5% in assay [3]; 30.2% in assay [4]; -1.2% in assay [5]; 43.7% in assay [6].

Consider `O=C1OC(c2ccccc2)C=C1Nc1ccccc1` (stereo not given), for which the growth inhibition in assay [1] is 9.55%; in assay [2], 12.4%; in assay [3], -3.05%; in assay [4] it was -12.1%; in assay [5], 17%; in assay [6], 9.4%.

For the compound `Cn1cnc2cc(N3CCOCC3)c([N+](=O)[O-])cc2c1=O`, the growth inhibition was 17.4% in assay [1]; 12% in assay [2]; -0.7% in assay [3]; 12.8% in assay [4]; -1.9% in assay [5]; 17.8% in assay [6].

As to `CC(=O)CC(=O)NCCNC(=O)CC(C)=O`, the growth inhibition in assay [1] was -4.55%; in assay [2], -11.6%; in assay [3], 10.3%; in assay [4], 6.4%; in assay [5], -4.55%; in assay [6] it was 8.85%.

With `CCCC1(c2ccccc2)SCC(=O)NC1=O` (stereo not given), the growth inhibition in assay [1] was 31.3%; in assay [2] it was -0.2%; in assay [3], -16.6%; in assay [4], -25.6%; in assay [5], -14.2%; in assay [6], -25.9%.

For the compound `CC(C)CCc1n[nH]c(=O)n1/N=C\c1ccccc1`, the growth inhibition in assay [1] was -4.25%; in assay [2] it was -9.35%; in assay [3] it was -0.05%; in assay [4], -10.6%; in assay [5], 19.1%; in assay [6], 26.6%.

Take `Cc1c(C#N)c2n(c1C)CCN2`: the growth inhibition in assay [1] is -14.3%; in assay [2], -14.1%; in assay [3], -9.2%; in assay [4], -36%; in assay [5], -5.65%; in assay [6], -4.45%.

On to `Nc1cccc([N+](=O)[O-])c1O`, for which the growth inhibition was 4.75% in assay [1]; 2.45% in assay [2]; 12.7% in assay [3]; 9.75% in assay [4]; 5.4% in assay [5]; 12.4% in assay [6].

Turning to `CCOC(=O)C1=C(OC(OCC)C([Se]c2ccccc2)C(C)C)CCC1` (stereo not given), the growth inhibition was 65.8% in assay [1]; 33.5% in assay [2]; 65.2% in assay [3]; 42.2% in assay [4]; 58.6% in assay [5]; 51% in assay [6].

Take `COc1cc(OC2OC(CO)C(O)C(O)C2O)c2c(O)c3c(=O)cc(C)oc3cc2c1` (stereo not given): the growth inhibition was 12.8% in assay [1]; 19.4% in assay [2]; 2.05% in assay [3]; 20.7% in assay [4]; 2.55% in assay [5]; 3.8% in assay [6].

Consider `CC[CH2][Sn]([CH2]CC)([O]C(=O)c1cccnc1SC)[O][Sn]([CH2]CC)([CH2]CC)[O]C(=O)c1cccnc1SC`, for which the growth inhibition in assay [1] was 88.5% (active); in assay [2] it was 90% (active); in assay [3], 90.8% (active); in assay [4], 88.9% (active); in assay [5] it was 89.1% (active); in assay [6], 82.1% (active).

For the compound `Nc1ncnc2c1ccn2Cc1c(Cl)cccc1Cl`, the growth inhibition in assay [1] was 2.05%; in assay [2], -0.2%; in assay [3] it was 7.1%; in assay [4], -2.75%; in assay [5], 23.9%; in assay [6], 5.4%.

With `CC(=O)NCCOC(=O)c1ccccc1`, the growth inhibition in assay [1] is 34.5%; in assay [2], 4.75%; in assay [3], 16.4%; in assay [4] it was -17.9%; in assay [5] it was 4.05%; in assay [6], 5.9%.

In the case of `O=C1OCC(O)C(O)C(O)C(O)C1O` (stereo not given), the growth inhibition in assay [1] was 36.1%; in assay [2], 27.3%; in assay [3], 26.2%; in assay [4], 21.1%; in assay [5] it was 38.4%; in assay [6] it was 39.7%.

Consider `O=C1OC2C(O)C3CC1C2O3` (stereo not given), for which the growth inhibition in assay [1] is -8.15%; in assay [2], -6.05%; in assay [3] it was -5.5%; in assay [4], -6.85%; in assay [5], -2.25%; in assay [6], 0.45%.

As for `CCOc1ccc(NC(=O)c2c(N/N=C/c3ccc(OC)cc3)nc(=O)[nH]c2C)cc1`, the growth inhibition was -14.2% in assay [1]; -31.5% in assay [2]; -21.6% in assay [3]; -8.7% in assay [4]; -15.6% in assay [5]; -28.7% in assay [6].

As to `O=C1N(Cc2ccccc2)CC2CCc3c(ccc4ccccc34)N12` (stereo not given), the growth inhibition in assay [1] is 11%; in assay [2], -12.9%; in assay [3], -1.3%; in assay [4] it was -3.85%; in assay [5], 4.85%; in assay [6], 4.75%.

Take `CN1C/C(=C\c2ccccc2)C2=NN(C(N)=S)[C@H](c3ccccc3)[C@@H]2C1`: the growth inhibition in assay [1] was 3.5%; in assay [2], -18.1%; in assay [3], -5.85%; in assay [4] it was 10.9%; in assay [5] it was -19.8%; in assay [6], -16.9%.

In the case of `C[C@@H](CO)OCOCc1ccccc1`, the growth inhibition is 7.5% in assay [1]; -1.25% in assay [2]; 4% in assay [3]; 18.5% in assay [4]; 7.3% in assay [5]; 19.5% in assay [6].

As for `COc1nc2cc(C)c(C)cc2n1C1OC(CO)C(O)C1O` (stereo not given), the growth inhibition in assay [1] was -12.6%; in assay [2], 16.4%; in assay [3], 6.95%; in assay [4] it was -8.3%; in assay [5], -0.9%; in assay [6], -7%.

As to `O=NNc1ccc(Sc2ccc(NN=O)nc2)cc1`, the growth inhibition in assay [1] is 4.65%; in assay [2], -7.4%; in assay [3], 8.45%; in assay [4], 17%; in assay [5], -3.15%; in assay [6], 21.9%.

As for `O=C(Nc1ccc(S(=O)(=O)NC2CCCCC2)cc1)Oc1ccc([N+](=O)[O-])cc1`, the growth inhibition in assay [1] is 32.5%; in assay [2], 3.55%; in assay [3], 18.4%; in assay [4] it was 10.8%; in assay [5], 8.4%; in assay [6] it was 19.4%.

On to `COc1ccc2[nH]c3c(c2c1)-c1ncncc1CC3`, for which the growth inhibition in assay [1] was 37.4%; in assay [2], -9.65%; in assay [3], -3.7%; in assay [4] it was 6.1%; in assay [5], 40.4%; in assay [6], 24.4%.

Regarding `CCN(CC)CCNc1ncnc2c1cnn2C`, the growth inhibition was 7.7% in assay [1]; 1.8% in assay [2]; -17.9% in assay [3]; -4.5% in assay [4]; -20.9% in assay [5]; -8.9% in assay [6].

`CCOc1ccccc1NC(=O)C1=C(C)NC(C)=C(C(=O)Nc2ccccc2OCC)C1c1ccc2c(c1)OCO2`: the growth inhibition in assay [1] is 9.5%; in assay [2] it was 44.5%; in assay [3], 41.3%; in assay [4], 23.2%; in assay [5] it was 43.1%; in assay [6], 39.9%.

With `CSc1nc(NC2OC(COC(C)=O)C(OC(C)=O)C(OC(C)=O)C2OC(C)=O)c(N=C(C)C(C)=O)c(=O)n1C` (stereo not given), the growth inhibition in assay [1] was 16.2%; in assay [2], -7.75%; in assay [3], -14.2%; in assay [4] it was 9.7%; in assay [5] it was 1.2%; in assay [6], 6.95%.

`O=C(O)c1ccc(/C=N/NC(=O)C(O)(c2ccccc2)c2ccccc2)cc1`: the growth inhibition in assay [1] is 8.3%; in assay [2] it was -21.9%; in assay [3], -18.9%; in assay [4] it was 11.7%; in assay [5], -10.4%; in assay [6], -9.65%.

`CCN(CC)c1ccc(/C=C(\C)c2nc3ccc(Cl)cc3[nH]2)cc1`: the growth inhibition in assay [1] was -5.35%; in assay [2] it was 6.6%; in assay [3], 4.5%; in assay [4] it was 7%; in assay [5] it was -5.95%; in assay [6] it was -4.75%.

`O=C(/C=C/c1ccccc1)Nc1cc(Cl)ccc1Cl`: the growth inhibition in assay [1] is 4.75%; in assay [2], 26.1%; in assay [3], 22.6%; in assay [4] it was -7.3%; in assay [5], 31.8%; in assay [6] it was 17.6%.

`CCCCCCCCCCCCCCCCC(CCCCCCCCCCCCCCCC)c1ccccc1`: the growth inhibition in assay [1] was 35.2%; in assay [2], -0.65%; in assay [3] it was 13.4%; in assay [4], -18.1%; in assay [5] it was 4.05%; in assay [6] it was 18.6%.

As for `O=C1CC(c2ccccc2)NCN1` (stereo not given), the growth inhibition in assay [1] is 3.95%; in assay [2] it was 1%; in assay [3], 7.1%; in assay [4] it was 2.2%; in assay [5], -2.4%; in assay [6] it was 8.3%.
